Consider nine compounds from PubChem BioAssay (NCI).

Molecules are shown by their SMILES. This is part of a sample that, as a whole, favours compounds with a hit. Of some 83,000 tested, about 20% had one in any assay.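 Activity criterion: percent growth below 10, measured after cells in 96-well plates were exposed to a single compound concentration for 48 hours.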 Values without a mark were called inactive. The source made the active and inactive calls.

Some test systems named below: SR leukemia; RPMI-8226 leukemia; OVCAR-8 ovarian; OVCAR-5 ovarian; OVCAR-4 ovarian; SK-OV-3 ovarian; IGROV1 ovarian; OVCAR-3 ovarian; NCI/ADR-RES ovarian; T-47D breast; BT-549 breast; MDA-MB-435 melanoma; SW-620 colon; MCF7 breast; HCT-116 colon; HCC-2998 colon; KM12 colon; HS 578T breast.
Holding throughout (assay): NCI-60 one-dose screen, 48 h (100 = growth as untreated, 0 = no growth, -100 = all killed)
Settings in all cases: 10 µM unless noted

For the compound `CCCCCCCCOC(=O)C(C)OC(=O)OCCOCCOC(=O)OC(C)C(=O)OCCCCCCCC` (stereo not given), the growth in the assay with SR leukemia is 104%; with RPMI-8226 leukemia, 98.7%; in the assay on OVCAR-8 ovarian, 105%; in the assay on OVCAR-5 ovarian it was 81.8%; in the assay on OVCAR-4 ovarian, 117%; in the assay on SK-OV-3 ovarian, 103%. Besides, the growth is 104% with IGROV1 ovarian; 98.6% with OVCAR-3 ovarian; 101% in the assay on NCI/ADR-RES ovarian; 99.9% in the assay on T-47D breast; 107% in the assay with BT-549 breast; 103% with MDA-MB-435 melanoma. The growth in the assay with SW-620 colon is 106%; in the assay on MCF7 breast it was 104%; in the assay on HCT-116 colon, 102%; with HCC-2998 colon, 100%; in the assay with KM12 colon, 104%.

For `S=C(S)Oc1cccc2cccnc12`, the growth with SR leukemia is 87.7%; in the assay with RPMI-8226 leukemia, 106%; in the assay on OVCAR-8 ovarian, 108%; in the assay with OVCAR-5 ovarian, 108%; with SK-OV-3 ovarian, 100%; with IGROV1 ovarian, 86.1%. Also, the growth in the assay with OVCAR-3 ovarian is 120%; in the assay with HS 578T breast, 96.2%; in the assay with NCI/ADR-RES ovarian, 106%; in the assay with T-47D breast it was 107%; in the assay on BT-549 breast, 98.4%; in the assay on MDA-MB-435 melanoma, 104%. Besides, the growth with SW-620 colon was 105%; with MCF7 breast, 95.8%; with HCT-116 colon, 95.9%; with HCC-2998 colon, 113%; in the assay with KM12 colon it was 109%.

Take `CCCCCN(CCCCC)C(=O)C(CCC(=O)O)NC(=O)c1ccc(Cl)c(Cl)c1` (stereo not given): the growth is 94.4% in the assay on SR leukemia; 118% with RPMI-8226 leukemia; 106% in the assay with OVCAR-8 ovarian; 102% in the assay with OVCAR-5 ovarian; 114% in the assay on SK-OV-3 ovarian; 107% in the assay on IGROV1 ovarian. Also, the growth is 113% with OVCAR-3 ovarian; 102% in the assay on HS 578T breast; 106% in the assay with NCI/ADR-RES ovarian; 132% in the assay with BT-549 breast; 112% with MDA-MB-435 melanoma; 106% in the assay on SW-620 colon. Besides, the growth was 96.7% in the assay on MCF7 breast, 112% in the assay with HCT-116 colon, 113% in the assay on HCC-2998 colon and 114% in the assay on KM12 colon.

`C(=Nc1ccc(-c2ccc(N=Cc3ccccc3)cc2)cc1)c1ccccc1`: the growth is 86.3% with SR leukemia; 103% with RPMI-8226 leukemia; 109% with OVCAR-8 ovarian; 116% in the assay with OVCAR-5 ovarian; 103% in the assay with SK-OV-3 ovarian; 87.6% with IGROV1 ovarian. The growth with OVCAR-3 ovarian is 111%; in the assay on HS 578T breast, 82.1%; in the assay with NCI/ADR-RES ovarian, 101%; with T-47D breast, 107%; with BT-549 breast, 97.5%; with MDA-MB-435 melanoma, 107%. In addition, the growth in the assay on SW-620 colon was 106%; with MCF7 breast, 89.9%; in the assay with HCT-116 colon, 100%; in the assay with HCC-2998 colon, 110%; with KM12 colon, 107%.

On to `Clc1ccc(-c2nc(-c3cccs3)no2)cc1`, for which the growth with SR leukemia was 101%; in the assay on RPMI-8226 leukemia, 95.3%; in the assay on OVCAR-8 ovarian, 101%; in the assay on SK-OV-3 ovarian, 99.2%; in the assay on IGROV1 ovarian, 77.1%; in the assay on OVCAR-3 ovarian it was 103%. For the same compound, the growth in the assay with HS 578T breast was 99.5%; with NCI/ADR-RES ovarian it was 103%; with T-47D breast, 56.9%; in the assay on BT-549 breast it was 102%; in the assay on MDA-MB-435 melanoma it was 107%; in the assay with SW-620 colon it was 91%. The growth is 33.7% in the assay on MCF7 breast, 97.8% in the assay with HCT-116 colon, 102% in the assay with HCC-2998 colon and 103% in the assay on KM12 colon.

Turning to `O=C(Nc1cccc(Cl)c1)Nc1ccccc1Cl`, the growth was 82.1% in the assay on SR leukemia; 55.9% in the assay with RPMI-8226 leukemia; 87.3% with OVCAR-8 ovarian; 115% with OVCAR-5 ovarian; 101% in the assay on SK-OV-3 ovarian; 85.9% in the assay on IGROV1 ovarian. Besides, the growth in the assay on OVCAR-3 ovarian was 78.4%; with NCI/ADR-RES ovarian it was 80.6%; in the assay with T-47D breast, 81.5%; in the assay with BT-549 breast, 99.2%; with MDA-MB-435 melanoma, 92.2%; in the assay on SW-620 colon, 89.5%. Also, the growth with MCF7 breast is 77.8%; in the assay with HCT-116 colon it was 90%; in the assay with HCC-2998 colon, 99.8%; with KM12 colon it was 89.9%.

On to `Cc1ccc(OC2=C(C#N)C(=N)N3C(=NN2)Sc2c(C)ccc(C)c23)cc1`, for which the growth is 98.2% with SR leukemia; 105% in the assay on RPMI-8226 leukemia; 104% in the assay with OVCAR-8 ovarian; 128% with OVCAR-5 ovarian; 96.2% with SK-OV-3 ovarian; 87.7% in the assay on IGROV1 ovarian. Further, the growth with OVCAR-3 ovarian is 117%; with HS 578T breast, 107%; with NCI/ADR-RES ovarian it was 101%; in the assay on T-47D breast, 84.8%; in the assay on BT-549 breast, 105%; in the assay with MDA-MB-435 melanoma it was 106%. The growth was 102% in the assay on SW-620 colon; 91% in the assay on MCF7 breast; 106% in the assay on HCT-116 colon; 106% in the assay with HCC-2998 colon; 106% in the assay with KM12 colon.

As for `CCc1c(C)c2ccc(O)c(-c3cc(-c4ccccc4)c(C#N)c(=O)[nH]3)c2oc1=O`, the growth in the assay on SR leukemia was 95.5%; with RPMI-8226 leukemia, 81%; in the assay with OVCAR-8 ovarian it was 100%; in the assay with OVCAR-5 ovarian it was 95.1%; in the assay with SK-OV-3 ovarian, 95.9%; with IGROV1 ovarian, 101%. Further, the growth in the assay with OVCAR-3 ovarian was 88.8%; in the assay with HS 578T breast it was 118%; with NCI/ADR-RES ovarian, 99.9%; in the assay on T-47D breast, 85.9%; in the assay with BT-549 breast, 113%; in the assay on MDA-MB-435 melanoma it was 114%. The growth with SW-620 colon is 105%; in the assay on MCF7 breast it was 84.7%; with HCT-116 colon, 95.7%; in the assay on HCC-2998 colon, 111%; in the assay on KM12 colon it was 96.2%.

As to `COc1cc(Nc2ncccc2/C=C/C(=O)c2cc(OC)c(OC)c(OC)c2)cc(OC)c1OC`, the growth in the assay with SR leukemia was 9.53% (active); in the assay on RPMI-8226 leukemia, 52.1%; with OVCAR-8 ovarian, 71.4%; in the assay with OVCAR-5 ovarian, 102%; in the assay with SK-OV-3 ovarian, 97.4%; with IGROV1 ovarian it was 87.1%. The growth in the assay with OVCAR-3 ovarian was 91.9%; in the assay with HS 578T breast, 99.5%; with NCI/ADR-RES ovarian, 79.4%; in the assay with T-47D breast it was 34.1%; with BT-549 breast it was 100%; in the assay with MDA-MB-435 melanoma, 61.4%. In addition, the growth in the assay with SW-620 colon was 71.9%; in the assay on MCF7 breast, 9.35% (active); in the assay on HCT-116 colon, 60.6%; in the assay with HCC-2998 colon, 93.5%; in the assay with KM12 colon it was 71.1%.
